# Measurements reported in PubChem BioAssay AID651947 (Broad Institute, 2012).
# Measured potencies and affinities stand elsewhere. Results filed as inconclusive are left out. Unmarked numbers belong to inactive results.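 How the source made its calls: active means luminescence drop in HepG2 cells whose fitted half-effect dose is at most twice the top valid dose; inconclusive means flat curve with 30 to 70% signal loss, or unreliable fit; inactive means the rest.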
# Assay: cytotoxicity in HepG2 cells, dose response, cytotoxicity control, cell-based, plate reader, dry powder (AID 651947)
# Details: HepG2 viability, ATP luminescence (CellTiter-Glo), 48 h, hits give low values; at 26 µM unless noted
row,SMILES,max activity
1,c1ccc(-c2nnc(SCc3ccncc3)o2)cc1,-21.6% [at 0.38 µM]
2,FC(F)(F)c1cccc(CSc2nnc(-c3ccccc3)o2)c1,-34.6% [at 1.6 µM]
3,FC1(F)CCN(CCSc2nnc(-c3ccccc3)o2)CC1,-22.5% [at 1.6 µM]
4,Fc1ccc(-c2nnc(SCc3ccccc3)o2)cc1,14.5%
5,COc1ccc(-c2nnc(SCc3ccc(Cl)cc3)o2)cc1,-16.2% [at 0.38 µM]
6,Brc1ccc(CSc2nnc(-c3ccccc3)o2)cc1,32.4% [at 6 µM]
7,Fc1ccc(-c2nnc(SCc3cn(Cc4ccccc4)nn3)o2)cc1,22.1% [at 3 µM]
8,[O-][n+]1ccccc1CSc1nnc(-c2ccccc2)o1,-47.8% [at 1.6 µM]
9,Clc1cccc(-c2nnc(SCc3ccccc3)o2)c1,-48.3% [at 3 µM]
10,Clc1ccccc1CSc1nnc(-c2ccccc2)o1,17.5% [at 0.195 µM]
11,Clc1ccccc1-c1nnc(SCc2ccccc2)o1,-37.6% [at 6 µM]
12,c1ccc(-c2nnc(SCc3cscn3)o2)cc1,-61.2% [at 12 µM]
13,c1ccc(Cn2cc(CSc3nnc(-c4ccccc4)o3)nn2)cc1,-41.8%
14,c1ccc(-c2nnc(SCc3ncco3)o2)cc1,8.06% [at 0.195 µM]
15,CC1(O)CN(CCSc2nnc(-c3ccccc3)o2)C1,-33.4% [at 0.195 µM]
16,COc1ccccc1-c1nnc(SCc2ccccc2)o1,-18.4% [at 0.195 µM]
17,Cc1ccc(CSc2nnc(-c3ccccc3)o2)cc1,15.4% [at 3 µM]
18,COCCSc1nnc(-c2ccccc2)o1,27.8% [at 0.195 µM]

row,SMILES,max activity
1,c1ccc(-n2cc(CSc3nnc(C4CCCC4)o3)nn2)cc1,20.3% [at 0.38 µM]
2,FC(F)(F)Oc1ccccc1CSc1nnc(-c2ccccc2)o1,-50.7% [at 1.6 µM]
3,COc1ccc(-c2nnc(SCc3ccccc3)o2)cc1,-23.7% [at 6 µM]
4,Cc1ccc(-c2nnc(SCc3ccccn3)o2)cc1,-42.6% [at 0.38 µM]
5,FC(F)(F)c1cccc(-c2nnc(SCc3ccccc3)o2)c1,20.7% [at 12 µM]
6,CN(Cc1ccccc1)c1nnc(-c2ccccc2)o1,-28.2%
7,c1ccc(COc2nnc(-c3ccccc3)o2)cc1,-50.7% [at 1.6 µM]
8,c1ccc(-c2nnc(SC(c3ccccc3)c3ccccc3)o2)cc1,-33% [at 0.8 µM]
9,c1ccc(CSc2nnc(-c3cccnc3)o2)cc1,-26.9% [at 0.8 µM]
10,CN(C)CCSc1nnc(-c2ccccc2)o1,-18.8% [at 0.195 µM]
11,Clc1ccc(CSc2nnc(-c3ccccc3)o2)cc1,-22.7% [at 0.8 µM]
12,COc1ccc(CSc2nnc(-c3ccc(Cl)cc3)o2)nc1,20.3% [at 0.8 µM]
13,c1ccc(CSc2nnc(-c3ccccn3)o2)cc1,-20.9% [at 1.6 µM]
14,CS(=O)(=O)c1cccc(CSc2nnc(-c3ccccc3)o2)c1,-12.6% [at 0.38 µM]
15,c1ccc(Cn2cc(CSc3nnc(C4CCC4)o3)nn2)cc1,-18.3% [at 0.38 µM]
16,c1ccc(CSc2nnc(-c3ccco3)o2)cc1,-42.4% [at 6 µM]
17,Fc1ccccc1-c1nnc(SCc2ccccc2)o1,-29.8% [at 0.195 µM]
18,c1ccc(CSc2nnc(-c3ccncc3)o2)nc1,-29.6% [at 6 µM]
